The campaign covered roughly 330,000 compounds. About 7,300 (2.2%) were called active.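 Rule for the calls: active = inhibition of at least 40%; inactive = the rest.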 Shown is part of a subset that was picked to be rich in actives.
Test: growth inhibitors of tim10-1 mutant yeast, primary screen, luminescence, uHTS (AID 463190);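 note: mutant grown at 25 °C; 0% = DMSO wells with yeast and 100% = wells holding no yeast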
Conditions: S. cerevisiae tim10-1 ts strain growth, BacTiter-Glo, 24 h; at 20 µM; active compounds read high

inhibition, inactive:
C=CCn1c(SCC(=O)Nc2ccc(NC(C)=O)cc2)nc2sc(C)c(C)c2c1=O 15.8%
COC(=O)CN1C(=O)[C@H]2[C@@H](/C=C/c3ccccc3)N3C(=O)CN(Cc4ccccc4)C(=O)[C@@]3(Cc3ccccc3)[C@H]2C1=O 8.2%
O=C(O)c1cccc(S(=O)(=O)N2CC=C(c3ccccc3)CC2)c1 13.4%
FC(F)(F)c1nnc2c3ccccc3c(Cl)nn12 17.8%
COc1cc(NC(=O)C2CCN(c3cnccn3)CC2)cc(OC)c1 18.5%
Nc1c(C(=O)O)cnn1-c1ccccc1 2.2%
Cc1ccccc1NC(=S)NC(=O)Cc1ccc(Cl)cc1 22.6%
O=C(NCCN1C(=O)S/C(=C\c2cccnc2)C1=O)c1ccc(S(=O)(=O)N2CCCC2)cc1 18.6%
C=CCNC(=O)COC(=O)c1ccccc1C(=O)N(C)C1CCCCC1 16.1%
Cc1ccc(NC(=O)NC(=O)N(C2CCCCC2)S(=O)(=O)c2ccccc2)cc1 13.6%
C/C=C(/C)C(=O)O[C@@H]1c2cc3c(c4c2[C@@]2(CO4)C(=O)C(OC)=C(OC)C=C2C[C@@H](C)[C@H]1C)OCO3 13.3%
CC1CCN(CCCNC(=O)CN2C(=O)CSc3ccc(S(=O)(=O)N4CCCCC4)cc32)CC1 25.2%
CCN(CCn1cccn1)Cc1cn[nH]c1-c1ccc(OC)cc1F 6.84%
Cc1cccc(OCC(=O)Nc2ccc(NC(=O)c3ccco3)c(C)c2)c1 1.89%
CCc1ccc(C2C(C#N)=C(N)N(N(C)C)C3=C2C(=O)CCC3)s1 (stereo not given) 16.4%
CCOC(=O)C1Nc2ccc(C(F)(F)F)cc2C2C=CCC12 (stereo not given) 26.6%
CC(C)OC(=O)c1sc2nc3c(cc2c1N)C(=O)CCC3 -8.03%
Cc1ccc(C)c(-n2ccnc2SCC(N)=O)c1 1.23%
CCCCOc1ccc(C(=O)NCC(=O)OCC(=O)N2CCN(S(=O)(=O)c3ccc(C)cc3C)CC2)cc1 15.7%
C=CCn1c(SCc2c(C(=O)OC)sc(N)c2C(=O)OC)nnc1-c1ccc(Cl)cc1 15.3%
CC(Sc1nn(-c2ccc(Cl)cc2)c(=S)s1)C(=O)NCC1CCCO1 (stereo not given) 25.6%
CC1CCN(CC(=O)c2c[nH]c3ccccc23)CC1 16%
CC(C)(C)c1cnnn1-c1ccc([N+](=O)[O-])cc1 12%
Cc1cccc(NS(=O)(=O)c2cccc(C(=O)NNC(=O)c3ccccc3O)c2)c1 21.6%
CCOC(=O)c1nnn(-c2nonc2-n2cccc2)c1CN1CCOCC1 23.2%
CCc1ccccc1NC(=O)CCOc1ccccc1 11.8%
CCC(=O)Nc1cccc(C2=NOC3(C2)C[C@@H](C(N)=O)N(C(=O)c2cc([N+](=O)[O-])cc([N+](=O)[O-])c2C)C3)c1 (stereo not given in full) 9.39%
O=C(CCNS(=O)(=O)c1ccccc1C(F)(F)F)Nc1ccncc1 -1.52%
O=C(NCc1ccc2c(c1)OCO2)c1c(-c2ccsc2)sc2ccccc12 5.6%
CCOc1ccc(C2C(C#N)=C(N)N(N(C)C)C3=C2C(=O)CCC3)cc1 (stereo not given) 12.1%
COc1ccc(NC(=O)c2ccc(C#CC(C)(C)O)cc2)cc1 9.08%
Cc1cc(C)cc(NC(=O)c2cccc(NC(=O)C3C4CC5OC(=O)C3C5C4)c2)c1 (stereo not given) 4.38%
CCc1n[nH]c(=S)n1/N=C/c1c[nH]c2ccc(Br)cc12 12%
CCCCCCOc1ccc(OC(=O)c2cccnc2)cc1 7.23%
O=C(Nc1ccccc1)c1ccc2c(c1)OCCCO2 5.55%
O=C1CC(c2cccc(Cl)c2)CC(O)=C1C=Nc1ccccc1 (stereo not given) 21.6%
Cc1cc(C(=O)NNC(=S)Nc2ccccc2C)cs1 24%
COc1ccc(NC(=O)NCCN2CCN(c3ccc(C)cc3)CC2)c(Cl)c1 -2.17%
COc1ccc(C)cc1S(=O)(=O)NCCc1ccccc1 22.2%
COc1ccc(OC)c(S(=O)(=O)n2c([N+](=O)[O-])cnc2C)c1 13.3%
CCOC(=O)/C(N=Nc1cc(C(=O)O)cc(C(=O)O)c1)=C(\O)CCl 11%
N/C(=N\OC(=O)N1c2ccccc2Sc2ccccc21)c1ccc(Br)cc1 8.49%
COC(C[C@@H]1O[C@@H]1C(=O)[C@H](C)OCc1ccccc1)OC -17.2%
COc1ccc(CN2CCN(Cc3ccc(OC)c(OC)c3OC)CC2)cc1 -1.36%
Cc1ccc(S(=O)(=O)Nc2ccc3ncccc3c2)cc1 18.6%
Cc1cc2c(=O)n(C)c(SCC(=O)c3cc4ccccc4o3)nc2s1 29.9%
CN(Cc1c(F)cccc1Cl)S(=O)(=O)c1cccs1 -0.379%
O=C(CCCN1C(=O)/C(=C/c2cccs2)SC1=S)Nc1ccc(O)cc1 31.7%
O=C(CN1CCN(c2nc(-c3ccccc3)cs2)CC1)NCc1ccc2c(c1)OCO2 30.8%

inhibition, active:
O=C(Nc1nnc(-c2ccccc2)o1)c1cc(-c2cccs2)nc2ccccc12 48.6%
Nc1cc(OC(=O)c2ccccc2Br)nn1S(=O)(=O)c1ccccc1 57.5%
CCC(C)(C)n1nnnc1CN1CCN(c2nc3ccc(C)cc3cc2C#N)CC1 40.7%
O=C(COc1ccccc1F)NNC(=O)c1ccc(N2CCCCC2)c([N+](=O)[O-])c1 41.3%
N/C(Cc1ccc([N+](=O)[O-])cc1)=N\OC(=O)C1CCCCC1 61.6%
CSc1ccc(S(=O)(=O)NC2CCCCC2)cc1 45.6%
Cc1cccc(OCCNC(=S)NC(=O)c2cccnc2)c1 45.9%
O=C1[C@@H](c2ccccc2)[C@@H](c2ccccc2)N1c1cccnc1 66.6%
Cc1oc2cc(Br)c(O)c(Br)c2c1C(=O)c1ccccc1 41.8%
COc1ccc(C(=O)Nc2ccccc2C(=O)N/N=C/c2ccc(O)c(OC)c2)cc1 97%
O=C(COC(=O)CCOc1ccccc1)Nc1cc(S(=O)(=O)N2CCCCC2)ccc1Cl 46.3%

Reference: PubChem BioAssay AID463190 (Sanford-Burnham Center for Chemical Genomics, 2010)
